According to PubChem BioAssay (NCI):
Compounds without any hit were thinned out: in the full panel of roughly 83,000, 20% have a hit.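 Compound tested at a single concentration for 48 hours in 96-well plates; a percent growth value below 10 was scored as active.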 Activity calls are given as the source filed them.

What was measured:
Experiment in all cases: NCI-60 one-dose screen, 48 h (100 = growth as untreated, 0 = no growth, -100 = all killed)
Conditions in all cases: 10 µM unless noted
NCI-H23 lung = tested on: NCI-H23 lung
NCI-H226 lung = tested on: NCI-H226 lung
NCI-H322M lung = tested on: NCI-H322M lung
HOP-62 NSCLC = tested on: HOP-62 NSCLC
NCI-H460 lung = tested on: NCI-H460 lung
NCI-H522 lung = tested on: NCI-H522 lung
A549/ATCC NSCLC = tested on: A549/ATCC NSCLC
786-0 renal = tested on: 786-0 renal
COLO 205 colon = tested on: COLO 205 colon
DU-145 prostate = tested on: DU-145 prostate
K-562 leukemia = tested on: K-562 leukemia
MALME-3M melanoma = tested on: MALME-3M melanoma
MDA-MB-231 breast = tested on: MDA-MB-231 breast
RXF 393 renal = tested on: RXF 393 renal
SF-268 CNS = tested on: SF-268 CNS
SF-295 CNS = tested on: SF-295 CNS
SF-539 CNS = tested on: SF-539 CNS
UACC-257 melanoma = tested on: UACC-257 melanoma
M14 melanoma = tested on: M14 melanoma

Measured: growth

COc1ccc(/C=C/c2nc3ccccc3c(=O)n2CC(=O)Nc2ccc(Cl)cc2)cc1
inactive: NCI-H23 lung 60.7% | NCI-H226 lung 30.4% | NCI-H322M lung 88.8% | NCI-H460 lung 22.6% | NCI-H522 lung 64.1% | A549/ATCC NSCLC 23% | 786-0 renal 27.5% | COLO 205 colon 74.6% | DU-145 prostate 65.9% | K-562 leukemia 66.6% | MALME-3M melanoma 76.3% | MDA-MB-231 breast 48.8% | RXF 393 renal 48.5% | SF-268 CNS 61.4% | SF-295 CNS 53% | UACC-257 melanoma 92.3% | M14 melanoma 77.8%
active: HOP-62 NSCLC 8.06% | SF-539 CNS -13%

Cc1ccc(C2CC(c3ccc(S(=O)(=O)NCCNc4nc(Nc5ccc(F)cc5)nc(N(C)C)n4)cc3)=Nc3c(N)nc(N)nc3N2)cc1 (stereo not drawn)
active: K-562 leukemia 8.57% | SF-539 CNS -44%
inactive: NCI-H23 lung 65.3% | NCI-H226 lung 62.7% | NCI-H322M lung 70.2% | HOP-62 NSCLC 87.7% | NCI-H460 lung 38.2% | NCI-H522 lung 58.5% | A549/ATCC NSCLC 68.4% | 786-0 renal 42% | COLO 205 colon 54.8% | DU-145 prostate 76% | MALME-3M melanoma 54.3% | MDA-MB-231 breast 32.5% | RXF 393 renal 27.2% | SF-268 CNS 57.7% | SF-295 CNS 48% | UACC-257 melanoma 75.4% | M14 melanoma 41.5%

N/C(=N\c1nc2ccccc2s1)NC(=O)Nc1ccccc1Br
inactive: NCI-H322M lung 14.6% | K-562 leukemia 11.5% | UACC-257 melanoma 54.8%
active: NCI-H23 lung -24.4% | NCI-H226 lung 8.79% | HOP-62 NSCLC -19.3% | NCI-H460 lung -26.1% | NCI-H522 lung -61.3% | A549/ATCC NSCLC -26.2% | 786-0 renal -24.9% | COLO 205 colon -72.6% | DU-145 prostate -40.7% | MALME-3M melanoma -12.5% | MDA-MB-231 breast -50.3% | RXF 393 renal 0.178% | SF-268 CNS 1.62% | SF-295 CNS -31.4% | SF-539 CNS -75.6% | M14 melanoma 2.92%

Clc1ccc(-c2ccc(OCCCN3CCN(c4ccncc4)CC3)cc2)cc1
active: NCI-H460 lung -6.61% | COLO 205 colon -77.8% | K-562 leukemia -45.6% | M14 melanoma -54.6%
inactive: NCI-H23 lung 50.7% | NCI-H226 lung 62.5% | NCI-H322M lung 91% | HOP-62 NSCLC 54.3% | NCI-H522 lung 67.8% | A549/ATCC NSCLC 59.1% | 786-0 renal 56.4% | DU-145 prostate 69.1% | MALME-3M melanoma 84.2% | MDA-MB-231 breast 33.1% | RXF 393 renal 15.3% | SF-268 CNS 75.9% | SF-295 CNS 40.6% | SF-539 CNS 30% | UACC-257 melanoma 90.2%

O=C(N1c2ccccc2Sc2ccccc21)n1ccc2cccnc21
inactive: NCI-H23 lung 77.9% | NCI-H226 lung 81% | NCI-H322M lung 74.7% | HOP-62 NSCLC 77.5% | NCI-H460 lung 48.7% | NCI-H522 lung 56.3% | A549/ATCC NSCLC 75.8% | 786-0 renal 77.4% | COLO 205 colon 62.8% | DU-145 prostate 86.6% | K-562 leukemia 19.5% | MALME-3M melanoma 75.5% | MDA-MB-231 breast 69.3% | RXF 393 renal 83.7% | SF-268 CNS 80.8% | SF-295 CNS 81% | SF-539 CNS 76.6% | UACC-257 melanoma 61.1% | M14 melanoma 70.1%

COc1ccc(/C=C2\C(=N)N=C(SCc3nc4ccccc4[nH]3)NC2=O)cc1
inactive: NCI-H23 lung 100% | NCI-H226 lung 98.1% | NCI-H322M lung 110% | HOP-62 NSCLC 105% | NCI-H460 lung 105% | NCI-H522 lung 103% | A549/ATCC NSCLC 112% | 786-0 renal 114% | COLO 205 colon 122% | DU-145 prostate 115% | K-562 leukemia 112% | MALME-3M melanoma 102% | MDA-MB-231 breast 105% | RXF 393 renal 122% | SF-268 CNS 109% | SF-295 CNS 103% | SF-539 CNS 103% | UACC-257 melanoma 108% | M14 melanoma 112%

Cc1ccc(S(=O)(=O)c2nc(S(=O)(=O)c3ccc(C)cc3)c(N3CCC(O)CC3)s2)cc1
inactive: NCI-H23 lung 62.5% | NCI-H226 lung 84.6% | NCI-H322M lung 77.3% | HOP-62 NSCLC 97.5% | NCI-H460 lung 46.2% | NCI-H522 lung 19.7% | A549/ATCC NSCLC 62.1% | 786-0 renal 77.1% | COLO 205 colon 98% | DU-145 prostate 70% | K-562 leukemia 29% | MALME-3M melanoma 92.2% | MDA-MB-231 breast 71.8% | RXF 393 renal 33.6% | SF-268 CNS 70.3% | SF-295 CNS 96.6% | SF-539 CNS 73.7% | UACC-257 melanoma 81.6% | M14 melanoma 71.2%
